High-throughput results (PubChem)
CTSL1 counter = Fasciola hepatica cathepsin L1 inhibitors, primary screen, counter-screen for PFM18AAP inhibitor project, biochemical, QFRET, fluorogenic peptide substrate | 300,000 compounds, 0.49% hits | inhibition, % at 5.96 µM | recombinant F. hepatica cathepsin L1, Z-Leu-Arg-MCA fluorescence;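 active means inhibition above the mean of all tested compounds plus 3 SD, set per screening campaign, cut at about 17% in these data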;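 further: 0% = plate median of test compound wells and 100% = 1 µM Z-Phe-Ala-diazomethylketone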
HNF4A DNA FP = change in binding of human HNF4A to DNA, primary screen, biochemical, fluorescence polarization, FITC-DNA; activity change, % at 10 µM; 1 h; 360,000 compounds, 0.3% hits; Hepatocyte nuclear factor 4-alpha (Homo sapiens), P41235; in the data active means activity change above about 30%, passing the limit was not always enough
TPT1 inh = Candida albicans TPT1 enzyme inhibitors, primary screen, biochemical, fluorescence polarization; 300,000 compounds, 0.81% hits; inhibition, % at 5 µM; recombinant caTPT1, FP RNA substrate dephosphorylation; tRNA 2'-phosphotransferase TPT1 (Candida albicans SC5314);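 active means inhibition above the mean of all tested compounds plus 3 SD, set per screening campaign, cut at about 24% in these data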;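 further: plate controls were DMSO alone for no effect and ferristatin control at 100 nM for full effect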
PHOSPHO1 block = PubChem AID 1565; 290,000 compounds, 1.1% hits; Phosphoethanolamine/phosphocholine phosphatase (Homo sapiens), Q8TCT1; inhibition, % at 13.3 µM; recombinant PHOSPHO1, absorbance phosphatase assay; in the data active means inhibition above about 60%
Target sequence (Q8TCT1 whole entry, looked up): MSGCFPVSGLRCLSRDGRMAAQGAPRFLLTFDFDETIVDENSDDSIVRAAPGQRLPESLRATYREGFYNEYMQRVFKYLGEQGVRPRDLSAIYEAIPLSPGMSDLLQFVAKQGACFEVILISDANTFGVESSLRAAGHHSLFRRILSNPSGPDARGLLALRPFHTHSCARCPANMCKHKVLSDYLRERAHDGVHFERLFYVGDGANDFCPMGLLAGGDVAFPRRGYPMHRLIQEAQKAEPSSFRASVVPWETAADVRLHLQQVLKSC
Rpn11 inh = Rpn11 (PSMD14) deubiquitinase inhibitors, primary screen, biochemical, fluorescence polarization, uHTS; 26S proteasome non-ATPase regulatory subunit 14 (Homo sapiens), O00487; human 26S proteasome, Ub4-pepOG fluorescence polarization; 20S core pre-blocked with epoxomicin; inhibition, % at 20 µM; 360,000 compounds, 0.59% hits;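 active means inhibition at 20 µM, scaled to each plate's controls, above about 33%, limit read from the data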
NRP1-CendR mod = modulators of CendR peptide binding to NRP-1, primary screen, biochemical, fluorescence polarization, uHTS | Neuropilin-1 (Homo sapiens), O14786 | FAM-RPARPAR peptide binding to NRP-1 | inhibition, % at 25 µM | 360,000 compounds, 0.85% hits | AID 602438, 2012;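 active means inhibition or corrected inhibition above about 18%, plus a signal ratio from 0.5 to 1.5, limit read from the data, passing the limit was not always enough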
Active calls of the source: *; x = not tested or not shown. Shown are actives, neighbours in structure and some others; about 3.3% of the full set was active somewhere.

SMILES | CTSL1 counter | HNF4A DNA FP | TPT1 inh | PHOSPHO1 block | Rpn11 inh | NRP1-CendR mod
COCCN1C=C2C(=O)C(C)(OC(=O)C3CCCC3)C(=O)C(c3ccccc3)=C2C=C1CCCC(=O)OC (centres undefined) | 9 | -7 | -7 | 22 | -21 | 26*
COc1cc2oc3ccccc3c2cc1N(CC(=O)N(C)C)S(=O)(=O)c1ccc(C)cc1 | -1 | 3 | -5 | 23 | -6 | 4
O=Cc1c[nH]c2ccc(OCc3ccccc3)cc12 | x | -1 | x | x | -2 | -9
Cc1cc(NC(=O)CO/N=C/c2ccc3c(c2)OCO3)ccc1Br | -2 | -4 | 2 | 34 | 0 | 5
Cc1ccc(S(=O)(=O)N(CCC(=O)NCc2ccccc2F)c2ccccc2)cc1 | x | 1 | x | x | 0 | -3
CCN(CC)c1ccc(NC(=O)c2nc3nc(C)cc(C(F)F)n3n2)cc1 | -1 | 3 | 3 | 78* | 1 | -6
Cn1cccc1CC(=O)NNC(=S)NC(=O)c1ccc(F)cc1 | -1 | 2 | -1 | 92* | 6 | -1
COc1cc(-c2nnc(SCc3cc(=O)oc4cc(C)ccc34)o2)cc(OC)c1OC | 3 | 2 | -2 | 74* | 7 | 0
CCc1nn2c(=O)cc(COc3ccc(/C=C4\C(=N)N5N=C(C)SC5=NC4=O)cc3)nc2s1 | 4 | -8 | 1 | 61* | 16 | -18
COc1ccc(C2C(C(=O)OCC(=O)N3CCCCC3)CCC(=O)N2c2ccc(OC)cc2)cc1 (centres undefined) | -6 | 5 | -2 | 68* | 8 | -2
CC(=O)c1ccc(OCC(=O)NC2CCCCCC2)cc1 | x | -6 | x | x | -6 | -2
O=C(CSC1=NS(=O)(=O)c2ccccc21)Nc1ccccc1 | -1 | -6 | -4 | 88* | 8 | -32
C=CCN1c2ccccc2[C@]23C[C@@H](C(=O)OC)N=C2NC(C(=O)OC)=C(C(=O)OC)[C@H]13 | -1 | -2 | -1 | 22 | -2 | 33*
O=C(c1ccco1)N(CCC(c1ccccc1)c1ccco1)Cc1ccco1 (centres undefined) | 26* | -25 | 3 | 34 | 24 | -72
CCOC(=O)Nc1nnc(-c2ccc(OC)cc2)s1 | -5 | -1 | -2 | 20 | -9 | 4
O=C1C(Cl)=C(NS(=O)(=O)c2ccc([N+](=O)[O-])cc2)C(=O)c2ccccc21 | 0 | 2 | 0 | 25 | -3 | 26*
CC12CC(c3ccccc3O1)N(C(=O)c1ccco1)C(=S)N2c1ccc(F)cc1 (centres undefined) | 1 | -3 | -3 | 71* | 10 | 2
CCCCCCCCNC(=O)CCNC(=O)c1ccc(C(C)(C)C)cc1 | 4 | 0 | 1 | 11 | 2 | 6
COCC(=O)N[C@@H]1c2ccccc2CC[C@@H]1OCc1ccccc1 | x | 4 | x | x | -7 | 4
CCOC(=O)N1CCC(N2Cc3cccc(C(=O)NCc4ccccn4)c3C2=O)CC1 | 27* | 0 | 5 | -4 | 3 | 4
COc1ccc(/C=C/C(=O)OC2CCCN(C)C2)cc1 (centres undefined) | -18 | -1 | -2 | -17 | -7 | -3
COc1ccc(OC)c(C2CC(=O)N3CN(c4ccc(C)c(Cl)c4)CSC3=C2C#N)c1 (centres undefined) | 2 | -1 | -3 | 79* | 9 | -11
CC(=O)c1cc(NC(=O)c2ccc(C)cc2)c(=O)oc1C | 10 | 3 | 3 | 24 | 4 | -48
CCOCCc1nnc(NC(=O)CS(=O)(=O)Cc2ccccc2)s1 | -2 | -3 | 1 | 6 | -2 | -1
COc1ccc(NC(=O)C2CC(=O)n3cnnc3S2)cc1 (centres undefined) | -3 | -3 | -3 | 104* | 1 | 15
COc1ccccc1C(=O)NC(=S)/C=C1/N(C)c2ccccc2C1(C)C | 19* | 16 | 7 | -23 | 36 | -45
Cc1ccnc(NC(c2ccccc2)c2ccc3cccnc3c2O)c1 (centres undefined) | x | 0 | x | x | 29 | 33*
